# Laboratory results taken from PubChem BioAssay (NCATS).
# Where “and” joins values, the source holds several entries; their conditions need not be identical. Equal values may be shown once. Inconclusive results are not listed. Values without a mark were called inactive. Calls of active or inactive are those of the source. The call rests on the fitted dose curve; in most records, active means well fitted inhibition curve with a large enough effect; inconclusive means small, poorly fitted or top-dose-only effect; inactive means flat fitted curve, though single readings scatter.
# Tested on: CRL-7250
# Test: Cytotoxic Profiling of Annotated Libraries Using Quantitative High-Throughput Screening (AID 1296008); further: nearly all actives have a fitted effect of over 60% in size
# Details: Five cell lines viability, CellTiter-Glo ATP luminescence, 48-72 h; max response: hits give low values
# Method in brief: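 Cells exposed to compounds for 48 or 72 hr at 37 degrees Celsius. Viability read as ATP-coupled luminescence with CellTiter-Glo after 10 min at room temperature.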
# On the % scale 0 is the no-effect control and ±100 the full control effect; potency means the concentration at half of the fitted maximal effect.
SMILES,outcome,max response,Potency
NC1CCC(Nc2nc(Nc3ccc(C(=O)N4CCCCC4)cc3)c3ncn(-c4cccc(F)c4)c3n2)CC1 (stereo not drawn),inactive,–,–
Cn1c(N2CCCCS2(=O)=O)nc(C(=O)NCc2ccc(F)cc2)c(O)c1=O,–,-1.04% and -2.16%,–
CS(=O)(=O)N(Cc1ccco1)CC(O)Cn1c2ccccc2c2ccccc21 (stereo not drawn),–,-10% and -6.7%,–
OC[C@@H](O)[C@H](O)[C@H](O)[C@@H](O)CO,–,3.59% and -3.14%,–
N#Cc1ccc(NC(=O)Nc2ccccc2Br)c2n[nH]nc12,–,-24.9%,–
OC[C@H]1O[C@@H](Oc2cc(O)cc(C=Cc3ccc(O)cc3)c2)[C@H](O)[C@@H](O)[C@H]1O,inactive,–,–
CC1CCC(C(=O)N(c2cc(C#CC(C)(C)C)sc2C(=O)O)C2CCC(O)CC2)CC1 (stereo not drawn),–,-4.19% and 3.8%,–
O=c1c(-c2ccc(O)cc2)coc2cc(O[C@@H]3O[C@H](CO)[C@H](O)[C@H](O)[C@H]3O)ccc12,–,-13.5%,–
Cc1[nH]c(C=C2C(=O)Nc3ccc(S(=O)(=O)Cc4c(Cl)cccc4Cl)cc32)c(C)c1C(=O)N1CCC[C@H]1CN1CCCC1,–,1.44%,–
CCS(=O)(=O)N1CC(CC#N)(n2cc(-c3ncnc4[nH]ccc34)cn2)C1,–,-3.54%,–
O=C(O)CCc1nc(-c2ccccc2)c(-c2ccccc2)o1,–,-11.7% and 0.986%,–
CC1(C)S[C@H]2[C@H](NC(=O)[C@@H](N)c3ccc(O)cc3)C(=O)N2[C@@H]1C(=O)O,inactive,–,–
CN(C[C@@H]1COCCO1)S(=O)(=O)Nc1ccc2ccc3ncc(-c4cnn(C)c4)cc3c(=O)c2c1,–,–,0.469 µM (active)
Oc1ccc(C2CCN(c3ccnc4ccccc34)CC2)cc1O,–,–,4.69 µM (active)
CC(=O)Oc1cc2c(s1)CCN(C(C(=O)C1CC1)c1ccccc1F)C2 (stereo not drawn),–,4.12%,–
CC(C)(C(=O)NCC(F)(F)C(F)(F)F)C(=O)N[C@@H]1C(=O)Nc2ccccc2-c2ccccc21,–,-11.4%,–
CC=CC(=O)N(CC)c1ccccc1C,–,-6.43%,–
N[C@H](CSC(c1ccccc1)(c1ccccc1)c1ccccc1)C(=O)O,–,-7.2%,–
COC[C@@H](c1ccc(C(F)(F)F)cc1)N1CCN(C2(C)CCN(C(=O)c3c(C)ncnc3C)CC2)C[C@H]1C,–,-6.4%,–
COc1ccc(Cc2ccc(NC(N)=O)cc2)cc1-c1cccc(Cl)c1,–,2.51%,–
COC(=O)[C@@H]1[C@H]2C[C@H]3c4[nH]c5ccccc5c4CCN3C[C@@H]2CC[C@@H]1O,inactive,–,–
O=C(Nc1cccc(Br)c1)c1cccc(S(=O)(=O)N2CCCCCC2)c1,–,–,23.1 µM (active)
CCn1c(C(=O)N(C2CC2)C2CC2)cc2c3c(ncn3C)c(Nc3cc(C)n(C)n3)nc21,–,3.88% and -9.32%,–
